ClpP mod = qHTS Assay for Activators of ClpP; ATP-dependent Clp protease proteolytic subunit (Bacillus subtilis (strain 168)), P80244; purified B. subtilis ClpP, FRET peptide cleavage, 20 min; Potency, µM (doses to about 57.5 µM), for the others: at the top dose activity change, negative = active; 340,000 tested, 1.9% active; active = well fitted falling curve with a large enough effect; inconclusive = small, poorly fitted or top-dose-only effect; inactive = no such curve, though single readings can be large or run the other way; also: potency is read from the fitted curve at half-maximal effect; the source files actives as falling curves though it sought activators and does not explain the sign; nearly all actives have a fitted effect of over 65% in size
Target sequence (P80244 whole entry, looked up): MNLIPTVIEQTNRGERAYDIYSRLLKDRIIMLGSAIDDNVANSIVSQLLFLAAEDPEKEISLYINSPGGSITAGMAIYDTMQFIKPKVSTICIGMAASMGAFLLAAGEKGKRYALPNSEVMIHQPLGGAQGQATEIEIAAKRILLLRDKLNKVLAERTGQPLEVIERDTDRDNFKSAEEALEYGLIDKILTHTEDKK
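Purified B. subtilis ClpP, 10 microg/mL final in Tris/HCl pH8 with KCl, BSA, glycerol and Tween-20, cleaved an Abz/nitrotyrosine-quenched decapeptide. Fluorescence (ex 320, em 430) was read at 0 and 20 min at room temperature. Delta was normalized to 5.8 microM ADEP and DMSO/no-enzyme controls.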
DRD3 antagonist = blocks the human D3 dopamine receptor. P35462. D3R cells, DiscoveRx beta-arrestin luminescence, antagonist mode; hits give low values. max response, negative = inhibition, %. 360,000 tested, 2.5% active; in the data active = max response below about -50%; inconclusive = no clear call, values can overlap the other calls; also: % is scaled to controls: 0 for no effect and ±100 for the full control effect
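Cells plated overnight at 1500 cells/well, then exposed to library compounds with dopamine controls for 90 minutes at 37 degrees C. DiscoveRx reagent added for 30–60 minutes at room temperature; luminescence read, quantitative HTS format.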
TDP1 cell noCPT = qHTS for Inhibitors of human tyrosyl-DNA phosphodiesterase 1 (TDP1): qHTS in cells in absence of CPT | DT40 Tdp1-/- hTDP1 cells, no CPT, ATP luminescence, 48 h | Potency, µM (doses to about 46.2 µM), for the others: at the highest dose activity change, negative = growth inhibition, most hits filed as inhibitors | 420,000 tested, 15% active; also: potency is read from the fitted curve at half-maximal effect; % is scaled to controls: 0 for no effect and ±100 for the full control effect; nearly all actives have a fitted effect of over 55% in size
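Cells were dispensed at 400 per well, compounds added by pin tool, plates incubated ≥48 hr at 37 °C, then CellTiter-Glo added for 30 min at room temperature before luminescence reading. Line: DT40 Tdp1-/- complemented with hTDP1; camptothecin omitted.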
DT40 TDP1 CPT = growth inhibition of DT40 Tdp1-/-;hTDP1 cells with camptothecin (screen for TDP1 inhibitors); Potency, µM (titrated, usually from 46.2 µM), for inactives: at the top dose activity change, negative = growth inhibition, usual class: inhibitors; chicken DT40 Tdp1-/-;hTDP1 cells + 20 nM CPT, ATP luminescence, 48 h; 420,000 tested, 12% active; also: potency is read from the fitted curve at half-maximal effect; % is scaled to controls: 0 for no effect and ±100 for the full control effect; nearly all actives have a fitted effect of over 55% in size
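Cell growth measured by CellTiter-Glo luminescence after a minimum 48 h, 37 C compound exposure with 20 nM CPT in Tdp1-knockout DT40 cells stably expressing hTDP1, seeded 400/well; qHTS titration format.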
D3 ag = D3 dopamine receptor (human) agonism | max activation, % | 410,000 tested, 0.58% active | AID 652048 | D3R DiscoveRx beta-arrestin cells, luminescence, 90 min | P35462; in the data active = max activation above about 30%; also: 0% is about no effect
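Agonist-mode cell screen: cells plated at 1500/well and incubated overnight at 37 °C, then exposed to library compounds for 90 min at 37 °C. Detection reagent was added for 30–60 min at room temperature, and luminescence was read.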
IL-1B inflam inh = inhibitors of inflammasome signaling (IL-1 beta secretion); THP-1 LPS/ATP IL-1B secretion, AlphaLISA, 16 h; hits give low values; activity change, % at 57.5 µM; 360,000 tested, 4.7% active; AID 743279; in the data active = activity change below about -50%; inconclusive = mostly about -30% to -49%; also: % is scaled to controls: 0 for no effect and ±100 for the full control effect
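Secreted IL-1B measured by AlphaLISA bead assay after 16 h compound exposure of THP-1 cells; compounds (final up to 57.5 uM) added 1 h before LPS (250 ng/mL) and ATP (1.25 mM) stimulation; lower signal means less secretion.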
* hit, by the source's call; ? = inconclusive; nt = no result shown; ! = a repeat was not active. Shown are actives, neighbours in structure and some others; about 21% of the full set was active somewhere. Unless noted, calls follow the shape of the dose curve; as a rule, active = well fitted inhibition curve with a large enough effect; inconclusive = small, poorly fitted or top-dose-only effect; inactive = flat fitted curve, though single readings scatter.

SMILES	ClpP mod	DRD3 antagonist	TDP1 cell noCPT	DT40 TDP1 CPT	D3 ag	IL-1B inflam inh
O=C(c1ccc(Br)cc1)N(Cc1ccco1)C1CCS(=O)(=O)C1 (centres undefined)	3%	-12	22%	-23%	-11	0
CCOC(=O)c1cc(-c2ccc(F)cc2)n(CC(=O)N2CCCC2)c1C	0%	2	?	0%	6	-14
CCOC(=O)C1CCCN(C(=O)COc2ccc(C(=O)c3ccccc3)cc2)C1 (centres undefined)	nt	6	23µM*	23µM*	-3	9
O=C1c2oc3ccccc3c(=O)c2C(c2cccc(O)c2)N1Cc1ccc(F)cc1 (centres undefined)	-1%	nt	21µM*	?	-2	nt
COc1ccc(C(=O)NNC(=O)c2ccccc2[N+](=O)[O-])cc1	0%	5	4%	-15%	2	1
N#CCCn1cc(C(=O)CN2C(=O)NC3(CCCCCC3)C2=O)c2ccccc21	-4%	20	-25%	10%	10	0
O=C(Nc1ccccc1Cl)N1CCC2(CC1)Oc1ccccc1C(=O)N2Cc1ccc(F)cc1	-1%	nt	21µM*	?	0	nt
Clc1ccc(Nc2nc(Nc3ccc(Cl)cc3)nc(N3CCOCC3)n2)cc1	-10%	nt	?	?	nt	nt
CS(=O)(=O)N1CCC(n2c(C(F)(F)F)nc3cccnc32)CC1	-1%	nt	-11%	-23%	6	nt
Cc1ccc(-n2c(=O)c3sccc3n(Cc3cc(=O)n4ccccc4n3)c2=O)cc1	32µM*!	-30	-13%	8%	7	0
NS(=O)(=O)c1ccc(CCNC(=O)c2cc([N+](=O)[O-])ccc2N2CCOCC2)cc1	-3%	?	-7%	0%	-7	-15
CCCCNC(=O)[C@@H]1Cc2ccccc2N1C(=O)[C@H](N)CC	nt	nt	?	-11%	nt	nt
Cc1ccc2oc(C(=O)Nc3nc(-c4ccc(F)cc4)ns3)c(C)c2c1	-7%	nt	-19%	-7%	3	nt
COc1ccc(-c2cnc3c(NC(C)=O)cc(-c4ccc(C(=O)N5CCOCC5)cc4)cn23)cc1OC	-8%	155	23µM*	?	1	?
O=C(Nc1ncccn1)c1cccc(F)c1	-4%	-5	32%	-1%	-5	0
COc1ccc(CCNC(=O)C2CCN(Cc3nc(-c4ccc(OC)c(OC)c4)oc3C)CC2)cc1OC	-9%	nt	?	2%	6	nt
Cc1cccc(OCC(=O)Nc2c(C(=O)Nc3ccc(F)cc3)oc3ccccc23)c1	0%	nt	-30%	-10%	1	nt
Cc1ccc(NC(=O)CCNS(=O)(=O)c2ccc3[nH]c(=O)oc3c2)cc1N(C)C	1%	12	1%	15%	3	0
CCn1c(=O)c2cc(C(=O)N(C)c3ccc(OC)cc3OC)sc2c2ccccc21	-6%	2	13µM*	?	5	-7
CS(=O)(=O)c1ccc(Cl)c(NC(=O)CN2CCN(S(=O)(=O)/C=C/c3ccccc3)CC2)c1	0%	19	3.3µM*	?	2	-17
COc1ccc(S(=O)(=O)N(C)C[C@H]2Oc3cc(Br)ccc3S(=O)(=O)N([C@H](C)CO)C[C@H]2C)cc1	-2%	-27	21µM*	?	-9	23
O=C(N/N=C/c1ccc(F)cc1)c1cc(-c2ccccn2)nc2ccccc12	-4%	2	-19%	?	-8	18
COc1ccc(NS(=O)(=O)c2cc(Br)cc3c2N(C(C)=O)CC3)cc1	0%	-3	12µM*	8.2µM*	-26	58
O=C(NC(=S)N1CCCCCC1)c1cccc([N+](=O)[O-])c1	1%	-6	16µM*	?	6	17
C/C=C\C(=O)Nc1cccc(C2=NOC3(C2)C[C@@H](C(N)=O)N(C(=O)CC(c2ccccc2)c2ccccc2)C3)c1 (some centres undefined)	-2%	2	16µM*	?	6	-23
CC1(Oc2cccc(F)c2)CCN(Cc2ccc(-c3ccccn3)cc2)C1 (centres undefined)	-1%	-67*	18µM*	?	-27	7
Cc1ccc(CNC(=O)C2CCN(S(=O)(=O)c3ccc4c(c3)CCCN4C(=O)C3CCC3)CC2)cc1	1%	nt	7.3µM*	21µM*	-12	nt
Cc1nc2ccccc2nc1OCC(=O)Nc1ccc2ccccc2c1	-18%	7	?	-9%	14	5
CC1=CN2C(=NC(=O)CC2(C)C(=O)N(CC(=O)NC2CCCC2)Cc2ccc(Cl)cc2)C=C1 (centres undefined)	nt	-4	-1%	0%	-4	4
CSc1cccc(NC(=S)Nc2ccc(F)cc2)c1	nt	-12	?	23µM*	2	-2
